The values that follow come from PubChem BioAssay (NCATS).

The structures appear in SMILES notation. Several values for one entry are separate records, joined by “and”; a condition that tells them apart may be missing. Equal entries are not always repeated. Unmarked numbers belong to inactive results. Inconclusive results are not listed. Activity calls are given as the source filed them. Unless noted, calls come from the whole dose curve; as a rule, active = well fitted curve in either direction with a large enough effect (not every such curve was filed as active); inconclusive = small, poorly fitted or top-dose-only effect, or another doubt; inactive = flat fitted curve, though single readings scatter.

A short description of assay [1]: AP1 Signaling Pathway (AID 357). Note: % is set by controls: 0 for no effect and ±100 for the full control effect. Conditions: ME-180 AP-1-bla reporter, EGF-induced, beta-lactamase ratio, 5 h; at 17.2 µM (top of the series) unless noted. Summed up:
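AP-1-bla ME-180 cells with beta-lactamase reporter under AP-1 response element, stimulated with EC50 EGF; compounds titrated, 5 hours at 37 degrees Celsius. CCF4 read at 460/530 nm ratio; positive and negative modulators judged by AC50.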

Assay [2] is described as follows: NFAT Signaling Pathway (AID 444).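 Note: carbachol stimulus at about its EC50 of 1 µM final; % is set by controls: 0 for no effect and ±100 for the full control effect.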 As to conditions: Jurkat NFAT-bla M1, carbachol, beta-lactamase ratio, 5 h; at 17.2 µM (top of the series) unless noted. Summed up:
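Read-out: CCF4 FRET ratio (460 nm/530 nm) after 1 h RT dye loading, used for %activity and AC50 from titration series. Cells: Jurkat NFAT-β-lactamase/M1 line, treated with compound plus 1 uM carbachol for 5 h, 37 °C.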

Assay [3] concerns the target Glucocorticoid receptor (Homo sapiens) (UniProt P04150). Description: GR-GFP Redistribution (AID 450;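 active = compounds whose dose series gives a full or clear partial fitted curve of increased nuclear translocation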; note: potency is the fitted concentration of half-maximal effect). As to conditions: U2OS GR-GFP nuclear translocation, laser cytometry, 2 h.
Assay [4] has the same target. Description: GR-EFC Redistribution (AID 451; calls by dose curve; note: potency is the fitted concentration of half-maximal effect). As to conditions: CHO-K1 GR-EFC translocation, beta-gal luminescence, 2 h. Summed up: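 Translocation of GR-ED fusion to nuclear EA restores b-gal, read by luminescence after 1 h room-temperature detection. Engineered CHO-K1 biosensor cells, 1,000/well, exposed 2 h at 37 C to titrations up to 46 uM final.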
Assay [5] has as its target Mitogen-activated protein kinase 10 (Mus musculus) (UniProt Q61831). Description: JNK3 AlphaScreen Assay (AID 530).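 For activity change, negative = inhibition: signal reports phosphorylation of biotinylated GST-cJun 1-79 at Ser73 with 10 µM ATP; % is set by controls: 0 for no effect and ±100 for the full control effect.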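 Note: kinase came from lysate of stimulated human HepG2 cells.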 Note: potency is the fitted concentration of half-maximal effect. Summed up:
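Kinase buffer: 20 mM Tris-HCl pH 7.6, 10 mM MgCl2, 1 mM DTT, 0.1 mM Na3VO4, 0.01% Tween-20; ATP 10 uM. Substrate biotin-GST-cJun(1-79), enzyme from activated HepG2 lysates. Detection by Ser73 phospho-antibody AlphaScreen.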
Background: Bead proximity is the source of the signal in Alpha formats.

The target in assay [6] is 3',5'-cyclic-AMP phosphodiesterase 4B (Homo sapiens) (UniProt Q07343). Description: qHTS Assay for Inhibitors of PDE-IV (AID 607; active = well fitted activation curve with a large enough effect in the main read-out, with a control signal flat, not every such curve was filed as active; note: % of control where 0% means no effect). Summed up: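 Cell-based read-out of cAMP via a modified cyclic nucleotide-gated channel and membrane potential dye (535/590 nm) in HEK293 cells expressing PDE4 endogenously. Compounds tested up to 22.9 uM final; 100 uM RO 20-1724 reference.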
Sequence of 3',5'-cyclic-AMP phosphodiesterase 4B (Homo sapiens) (Q07343 whole entry, looked up): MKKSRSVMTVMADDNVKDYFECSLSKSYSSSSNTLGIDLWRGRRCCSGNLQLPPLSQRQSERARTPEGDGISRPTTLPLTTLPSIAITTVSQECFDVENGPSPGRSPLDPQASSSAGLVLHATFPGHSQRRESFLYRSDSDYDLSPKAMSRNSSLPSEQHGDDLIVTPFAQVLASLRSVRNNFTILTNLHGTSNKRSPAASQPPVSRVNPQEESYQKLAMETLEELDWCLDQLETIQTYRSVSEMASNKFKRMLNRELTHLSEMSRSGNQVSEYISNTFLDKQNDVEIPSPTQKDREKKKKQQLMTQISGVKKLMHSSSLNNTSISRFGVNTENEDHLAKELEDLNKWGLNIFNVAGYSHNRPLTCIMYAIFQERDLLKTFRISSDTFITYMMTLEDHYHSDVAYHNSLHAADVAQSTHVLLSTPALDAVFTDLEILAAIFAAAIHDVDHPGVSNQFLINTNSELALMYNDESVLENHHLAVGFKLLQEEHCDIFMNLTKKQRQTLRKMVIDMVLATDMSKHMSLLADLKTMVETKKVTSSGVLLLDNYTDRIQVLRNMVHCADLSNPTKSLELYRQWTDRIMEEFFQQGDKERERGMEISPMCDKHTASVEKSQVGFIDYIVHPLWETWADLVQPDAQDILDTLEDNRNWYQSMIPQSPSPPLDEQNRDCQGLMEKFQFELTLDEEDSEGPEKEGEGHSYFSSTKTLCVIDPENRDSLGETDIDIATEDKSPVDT

Assay [7] can be described thus: Stat Signaling Pathway (AID 446).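 Note: ME-180 cervical cancer cells given 40 pM IL-6 alongside compound; SIE-controlled beta-lactamase reporter measured as 460/530 nm FRET emission ratio; % is set by controls: 0 for no effect and ±100 for the full control effect.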 Conditions: ME-180 (cervical carcinoma) SIE beta-lactamase reporter, IL-6 stimulated, 5 h; at 17.2 µM (top of the series) unless noted. The procedure, abridged: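 FRET read-out (405 nm excitation, 460/530 nm emission) of a beta-lactamase reporter under a STAT-inducible element in ME-180 cervical carcinoma cells. Cells with compound receive 40 pM IL-6 for 5 h. Values are normalised to AC90 stimulation and AC90 JAK-inhibitor controls.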

The nature of assay [8]: Cell Viability - BJ (AID 421; calls by dose curve;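 note: potency is the fitted concentration of half-maximal effect; cells exposed to compound for 40 hours at 37 °C before readout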). Conditions: BJ fibroblast viability, qHTS. Summed up: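 Cytotoxicity as drop in intracellular ATP (CellTiter-Glo, 20 min RT) after 40 hr compound exposure of BJ fibroblasts at 37 °C. Titrations scaled between DMSO and 100 uM tamoxifen, Hill-fitted for AC50.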
Background: In qHTS, concentration-response curves come from the screen itself.

The nature of assay [9]: Cell Viability - Jurkat (AID 426;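 active = dose-dependent loss of cell ATP signal giving a full or clear fitted curve, ranked by lower potency value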;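 note: potency is the fitted concentration of half-maximal effect; cells exposed to compound for 40 hours at 37 °C before ATP read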). As to conditions: qHTS. The procedure, abridged: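 Luminescent ATP read-out (CellTiter-Glo, 20 min at room temperature) after 40 hr compound exposure at 37 °C of Jurkat E6-1 cells, 5000/well. Decreased ATP taken as cytotoxicity; AC50 from standard Hill equation.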
Assay [10] in a line: Cell Viability - Hek293 (AID 427;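 active = compounds whose dose-response curve shows a full or clear partial loss of cell viability, called from curve shape rather than a numeric limit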;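 note: potency is the fitted concentration of half-maximal effect; cells exposed to compound for 40 hours at 37 °C before reading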). Conditions: qHTS. Summed up: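 Luminescent ATP content (CellTiter-Glo, 20 min at room temperature) was measured after a 40 hr, 37 °C compound exposure of HEK293 cells. AC50 values came from Hill-equation fits of qHTS concentration-response data normalized to DMSO and 100 uM tamoxifen.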
Assay [11] is described as follows: Cell Viability - HepG2 (AID 433; calls by dose curve; note: potency is the fitted concentration of half-maximal effect). Conditions: qHTS. Summed up: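 Cytotoxicity is scored as loss of intracellular ATP in HepG2 cells exposed to compounds for 40 h. Concentration-response curves, normalized to DMSO and 100 uM tamoxifen, give AC50 values.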
The nature of assay [12]: Cell Viability - SK-N-SH (AID 435; calls by dose curve; note: potency is the fitted concentration of half-maximal effect). As to conditions: SK-N-SH neuroblastoma cell viability qHTS. The procedure, abridged: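 Cells seeded at 1500 per well and incubated 5 hr at 37 °C. Compound added, then 40 hr at 37 °C. CellTiter-Glo added, 20 min at room temperature, luminescence read.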
The nature of assay [13]: Cell Viability - N2a (AID 540; active = well fitted curve in the direction sought with a large enough effect; an effect the other way counts as inactive or inconclusive; note: potency is the fitted concentration of half-maximal effect; nearly all actives have a fitted effect of over 45% in size). Conditions: N2a mouse neuroblastoma cell viability; activity change, negative = cytotoxicity: at 92.2 µM (top of the series). The procedure, abridged: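 N2a mouse neuroblastoma, 1500 cells/well, 5 hr settle; compound 40 hr, 37 °C; CellTiter-Glo 20 min RT; luminescence; Hill-fit AC50.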
Assay [14] can be described thus: Cell Viability - NIH 3T3 (AID 541; active = well fitted curve in the direction sought with a large enough effect; an effect the other way counts as inactive or inconclusive; note: nearly all actives have a fitted effect of over 25% in size; note: potency is the fitted concentration of half-maximal effect;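 for activity change, negative = cytotoxicity: plate controls were DMSO alone for no effect and tamoxifen positive control for full effect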). As to conditions: NIH 3T3 cell viability, qHTS; activity change, negative = cytotoxicity: at 92.2 µM (top of the series). The procedure, abridged:
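qHTS format; 40 hr compound exposure, 37 °C; CellTiter-Glo luminescence (cellular ATP) read-out after 20 min at RT. Decrease in ATP = cytotoxicity; AC50 from standard Hill fit.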

Assay [15] in a line: Cell Viability - HUV-EC-C (AID 542; active = well fitted curve in the direction sought with a large enough effect; an effect the other way counts as inactive or inconclusive; note: potency is the fitted concentration of half-maximal effect; nearly all actives have a fitted effect of over 35% in size). The procedure, abridged: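 Luminescent ATP read-out (CellTiter-Glo, 20 min room temperature) after 40 hr compound treatment of HUV-EC-C cells at 37 °C. Concentration-response data fitted with the standard Hill equation to give AC50; tamoxifen and doxorubicin served as positive controls.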
Assay [16] is described as follows: Cell Viability - H-4-II-E (AID 543; active = well fitted curve in the direction sought with a large enough effect; an effect the other way counts as inactive or inconclusive; note: potency is the fitted concentration of half-maximal effect; nearly all actives have a fitted effect of over 35% in size). Summed up:
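qHTS, rat hepatoma H-4-II-E, 1500 cells/well; 40 hr compound exposure, 37 °C; CellTiter-Glo ATP luminescence after 20 min RT; AC50 by standard Hill fit.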

Assay [17] in a line: Cell Viability - Renal Proximal Tubule (AID 545; active = well fitted curve in the direction sought with a large enough effect; an effect the other way counts as inactive or inconclusive; note: potency is the fitted concentration of half-maximal effect; nearly all actives have a fitted effect of over 40% in size). Summed up:
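Cytotoxicity is scored as a concentration-dependent drop in cellular ATP in primary rat renal proximal tubule cells exposed for 40 hr. AC50 derives from Hill modelling.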

Assay [18] can be described thus: Cell Viability - Mesenchymal (AID 546; active = well fitted curve in the direction sought with a large enough effect; an effect the other way counts as inactive or inconclusive;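 note: potency is the fitted concentration of half-maximal effect; cells exposed to compound for 40 hours before reading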). The procedure, abridged:
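CellTiter-Glo luminescence (intracellular ATP, 20 min room temperature) after 40 hr compound exposure at 37 °C of 1000 glomerulus-derived human kidney mesenchymal cells/well; AC50 values obtained by fitting qHTS concentration-response data to the Hill equation.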

The nature of assay [19]: Cellular Toxicity (caspase-3) HepG2 (AID 654; active = well fitted curve in the direction sought with a large enough effect; an effect the other way counts as inactive or inconclusive; note: potency is the fitted concentration of half-maximal effect). Summed up:
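Luminescent Caspase-Glo 3/7 readout after 16 hr compound exposure of human hepatocellular carcinoma HepG2 cells at 37 °C; qHTS concentration-response, normalized DMSO = 0%, 100 uM tamoxifen = 100%; AC50 by standard Hill equation.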

Assay [20] can be described thus: Cellular Toxicity (caspase-3) Jurkat (AID 655; active = well fitted curve in the direction sought with a large enough effect; an effect the other way counts as inactive or inconclusive;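 note: cells exposed to compound for 16 h at 37 °C before reading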). The procedure, abridged:
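Caspase 3/7 activation is scored as increased luminescence in Jurkat cells cultured with compound for 16 hours in complete medium. AC50 values come from Hill fits of qHTS concentration-response data normalized to DMSO and 100 uM tamoxifen controls.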

Sequence of Glucocorticoid receptor (Homo sapiens) (P04150 whole entry, looked up, the tested form may be a part): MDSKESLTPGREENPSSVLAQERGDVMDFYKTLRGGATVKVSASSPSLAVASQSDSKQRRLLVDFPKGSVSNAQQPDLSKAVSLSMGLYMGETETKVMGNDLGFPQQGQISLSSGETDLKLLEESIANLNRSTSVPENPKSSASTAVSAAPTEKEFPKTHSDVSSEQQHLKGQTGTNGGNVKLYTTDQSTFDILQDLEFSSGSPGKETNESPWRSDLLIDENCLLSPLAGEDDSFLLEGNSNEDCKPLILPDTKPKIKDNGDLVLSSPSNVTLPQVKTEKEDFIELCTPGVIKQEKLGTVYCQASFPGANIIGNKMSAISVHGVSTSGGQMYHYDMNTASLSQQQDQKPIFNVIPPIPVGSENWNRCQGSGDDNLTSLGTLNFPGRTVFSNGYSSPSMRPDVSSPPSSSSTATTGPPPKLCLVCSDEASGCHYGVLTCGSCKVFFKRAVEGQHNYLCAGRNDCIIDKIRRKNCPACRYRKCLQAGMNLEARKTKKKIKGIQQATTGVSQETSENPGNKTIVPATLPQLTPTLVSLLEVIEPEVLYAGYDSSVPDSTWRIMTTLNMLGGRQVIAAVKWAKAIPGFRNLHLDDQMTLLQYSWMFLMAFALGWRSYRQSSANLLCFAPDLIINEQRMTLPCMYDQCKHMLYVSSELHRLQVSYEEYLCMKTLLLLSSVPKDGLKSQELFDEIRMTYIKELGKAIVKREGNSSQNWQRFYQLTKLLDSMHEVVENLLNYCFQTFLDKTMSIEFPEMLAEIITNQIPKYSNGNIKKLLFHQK

As to `COc1cc2ncnc(Nc3cccc(Cl)c3)c2cc1OC`, the activity change, negative = inhibition in [1] was -106% [at 38 µM] (active); in assay [2], 3.52% [at 38 µM]. The Potency in assay [3] and in assay [4] was > 46 µM throughout. Further, the Potency entry in assay [5] is “inactive”. In assay [6], the outcome was inactive.

Turning to `Nc1nc(F)nc2c1ncn2[C@@H]1O[C@H](CO)[C@@H](O)[C@@H]1O`, in assay [1], the activity change, negative = inhibition is -4.13%. Further, the activity, negative = inhibition in [7] was 7.84%. Besides, in [3], the Potency is > 20.6 µM.

For the molecule `CNNCc1ccc(C(=O)NC(C)C)cc1`, the activity change, negative = inhibition in assay [1] was -1.4%; in assay [2], -25.9%. Besides, the Potency in [3] and in assay [4] was > 20.6 µM each time. Besides, in assay [5], the Potency result was “inactive”. Moreover, the molecule was called inactive in [6].

On to `C1CCC(C(CC2CCCCN2)C2CCCCC2)CC1` (centres undefined), for which, in [1], the activity change, negative = inhibition is 22.4%. For the same molecule, in assay [7], the activity, negative = inhibition is 5.25%. The Potency in assay [3] was > 20.6 µM.

As for `O=c1oc2c(O)c(O)cc3c(=O)oc4c(O)c(O)cc1c4c23`, the figures for the Potency in assay [3], in assay [4] and in assay [5] were > 46 µM, > 46 µM and 1.26 µM (active), respectively.

For `CN(C)c1ccc(C(=C2C=CC(=[N+](C)C)C=C2)c2ccc(N(C)C)cc2)cc1`, the Potency in assay [8] is 5.35 µM (active); in assay [9], 2.75 µM (active); in assay [10] it was 5.18 µM (active); in [11], 8.58 µM (active); in assay [12], 1.8 µM (active); in [5], 2 µM (active). Also, the Potency in assay [13] is 0.794 µM (active); in [14], 1 µM (active); in assay [15] it was 3.98 µM (active); in [16], 2 µM (active); in assay [17], 12.6 µM (active); in assay [18], 2.51 µM (active). Further, in assay [19], the Potency was 31.6 µM (active).

Turning to `COC(=O)Nc1nc2ccc(C(=O)c3ccccc3)cc2[nH]1`, the activity change, negative = inhibition in assay [1] was 17.1% and -8.17%. For the same molecule, the activity, negative = inhibition in [7] is -12.3% and -12%. Moreover, the Potency in assay [3] and in assay [4] was > 20.6 µM each time. For the same molecule, in assay [5], the Potency entry was “inactive”. The result in assay [6] was inactive.

For the molecule `CCOC(=O)c1ccc(OC(=O)CCCCCN=C(N)N)cc1`, the activity change, negative = inhibition in assay [1] is 1.04%. Moreover, in assay [7], the activity, negative = inhibition is -23.2%. Besides, the Potency entry in [5] is “inactive”. Also, the call in assay [6] was inactive.

As to `N=C(N)c1ccc(OCCCCCOc2ccc(C(=N)N)cc2)cc1`, the Potency was > 92 µM in [11]; > 92 µM in [12]; > 20.6 µM in assay [3]; > 20.6 µM in [4]; 15.8 µM (active) in assay [13]. In addition, in assay [7], the activity, negative = inhibition was 15.4%. Moreover, the Potency result in [5] and in assay [19] was “inactive” each time. The activity change, negative = cytotoxicity in [14] was -80.1% (active). The result in [6] and in assay [20] was inactive.

`Cc1cccc(N(C)C(=S)Oc2ccc3ccccc3c2)c1`: the activity change, negative = inhibition in assay [1] is -6.52% and 9.03%. For the same molecule, in assay [7], the activity, negative = inhibition was 4.85% and -13.1%. Also, the Potency in assay [3] and in assay [4] was > 20.6 µM throughout.
